HGIII-sPLA2 inh = Inhibits HGIII-sPLA2 liposome hydrolysis, primary screen | inhibition, % at 12.2 µM | QFRET BODIPY PC-A2 liposome hydrolysis, fluorescence | actives 0.56% (n = 370,000);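 active = inhibition above mean plus 3 SD of compounds lying within the high and low control bounds, cut at about 19% in these data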;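 also: 0% = median of test compound wells and 100% = no enzyme DMSO wells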
Target sequence (Q9NZ20 whole entry, looked up): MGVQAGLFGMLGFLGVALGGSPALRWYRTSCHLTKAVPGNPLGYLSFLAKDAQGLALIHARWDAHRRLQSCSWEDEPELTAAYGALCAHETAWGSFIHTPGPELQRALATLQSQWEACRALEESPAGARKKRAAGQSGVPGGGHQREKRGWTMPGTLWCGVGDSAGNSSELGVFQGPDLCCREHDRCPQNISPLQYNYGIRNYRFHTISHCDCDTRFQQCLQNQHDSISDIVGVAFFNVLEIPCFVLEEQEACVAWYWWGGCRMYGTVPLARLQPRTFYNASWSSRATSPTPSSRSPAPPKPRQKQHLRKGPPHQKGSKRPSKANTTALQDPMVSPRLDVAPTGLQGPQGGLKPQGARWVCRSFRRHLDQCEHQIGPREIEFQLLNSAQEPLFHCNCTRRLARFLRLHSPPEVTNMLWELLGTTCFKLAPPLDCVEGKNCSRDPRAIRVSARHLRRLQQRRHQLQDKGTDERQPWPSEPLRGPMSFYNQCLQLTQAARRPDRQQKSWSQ
NRP1-CendR mod = NRP-1/CendR interaction modulation | O14786 | FAM-RPARPAR peptide binding to NRP-1, fluorescence polarization | inhibition, % at 25 µM | actives 0.85% (n = 360,000) | AID 602438;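 active = inhibition or corrected inhibition above about 18%, plus a signal ratio from 0.5 to 1.5, limit read from the data, passing the limit was not always enough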
ADAM10 inh = inhibitors of human ADAM10; O14672; recombinant ADAM10, EDANS/DABCYL FRET peptide cleavage, 3 h; inhibition, % at 7 µM; actives 0.62% (n = 370,000);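 active = inhibition above a per-campaign cutoff equal to the mean of compounds falling between control-based bounds plus 3 SD, cut at about 20% in these data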;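 also: 0% = DMSO wells while the 100% control is not disclosed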
ADAM17 inh = inhibitors of human ADAM17. recombinant ADAM17, EDANS/DABCYL FRET peptide cleavage. inhibition, % at 6.95 µM. actives 0.83% (n = 370,000);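 active = inhibition above the mean of compounds lying between control limits plus 3 SD, set per campaign, cut at about 8.5% in these data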;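 also: 0% = DMSO-only wells as the low control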
proKLK7 act = activators of human kallikrein-7 zymogen. P49862. purified proKLK7, EDANS-DABCYL substrate fluorescence; 100% is mature enzyme control, 0% vehicle. activation, % at 7 µM. actives 0.9% (n = 370,000);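 active = activation above the mean of all tested compounds plus 3 SD, computed per campaign excluding outliers beyond control limits, cut at about 13% in these data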
sPLA2 confirm = human GIII-sPLA2 inhibition, confirmation. shares compounds with HGIII-sPLA2 inh. recombinant hGIII-sPLA2, BODIPY PC-A2 QFRET fluorescence. inhibition, % at 12.2 µM. actives 34% (n = 2,000);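 active = mean inhibition across triplicates above the hit cutoff set in the earlier primary screen, cut at about 19% in these data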;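 also: 0% = enzyme with DMSO and 100% = DMSO wells lacking enzyme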
535nm interf = optically interferes with 535nm fluorescence in sPLA2 counter-screen | shares compounds with HGIII-sPLA2 inh | BODIPY FL product fluorescence interference, QFRET | inhibition, % at 12.2 µM | actives 8.5% (n = 2,000);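 active = average inhibition above the solvent-only control mean plus 3 SD, cut at about 6% in these data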;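 also: 0% = DMSO with substrate plus product and 100% = DMSO with substrate alone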
BODIPY interf DR = 535nm optical interference dose response, HGIII-sPLA2 counter-screen | shares compounds with HGIII-sPLA2 inh | BODIPY FL product fluorescence interference, cell-free | IC50, µM | 240 tested, under 10 active | AID 743455;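 active = IC50 at or below 10 µM; inactive = IC50 above 10 µM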
An asterisk follows results filed as active; i = inactive; nt = not tested or not shown. This is a sample that favours compounds with a hit; in the whole collection about 3.4% have one here.

SMILES	HGIII-sPLA2 inh	NRP1-CendR mod	ADAM10 inh	ADAM17 inh	proKLK7 act	sPLA2 confirm	535nm interf	others
O=C(NC1CCCCN(Cc2ccc(Cl)cc2)C1=O)c1c(F)cccc1F (centres undefined)	0	nt	-1	1	0	nt	nt
O=c1c2ccccc2[nH]c(=S)n1Cc1cccnc1	20*	-7	-4	-2	0	11	-5
CC1CC(C)(C)NC(=S)N1CC(=O)NCc1ccccc1Cl (centres undefined)	30*	3	-8	-4	0	9	1
COC(=O)c1c(NC(=O)CSc2nc3ccccc3c(=O)n2Cc2ccco2)sc(C)c1C	19*	6	-5	-2	-1	1	0
COc1cc(/C=C/C(=O)NNC(=O)c2cccc(S(=O)(=O)N(C)C)c2)cc(OC)c1OC	-2	-6	-27	-13	2	nt	nt
Cc1occc1C(=O)N/N=C/c1c(O)ccc2ccccc12	23*	-7	-62	-15	-48	-1	2
CC1(C)CC(=O)C(C=Nc2cccnc2)=C(O)C1	1	2	-10	-7	0	nt	nt
NC(=S)N/N=C/c1c(O)c(Br)cc2oc3c(c12)CCCC3	33*	-2	1	-1	0	31*	6.2*
CC(NC(=O)c1cc2c(=O)n3ccccc3nc2n(CC2CCCO2)c1=N)c1ccccc1 (centres undefined)	7	2	i	i	12	nt	nt
C=CCN=c1scc(-c2ccco2)n1/N=C/c1ccc(O)c(O)c1O	24*	-45	6	3	0	37*	-1	BODIPY interf DR=>122
O=C(Cc1ccccc1)NNC(=O)Nc1cccc(Cl)c1	-9	4	-2	4	0	nt	nt
CC(C)CC(=O)NC(=S)NNC(=O)c1ccc(NC(=O)C2CCCCC2)cc1	21*	17	0	3	0	37*	-10	BODIPY interf DR=>122
O=C1C(=O)N(Cc2ccc(-c3ccccc3)cc2)c2ccc(OC(F)(F)F)cc21	26*	nt	15	2	nt	34*	1	BODIPY interf DR=>122
COc1ccc(-c2cc(-c3nnc(SCc4cccc5ccccc45)n3N)[nH]n2)cc1	6	nt	-10	-23	-1	nt	nt
Cc1ccc(S(=O)(=O)c2ncccc2[N+](=O)[O-])cc1	-1	-2	-5	1	1	nt	nt
Cc1cc(NS(=O)(=O)c2ccc(NC(=O)CSc3nnc(SCc4ccc(Cl)cc4)s3)cc2)nc(C)n1	-58	nt	-1	-1	0	nt	nt
FC(F)(F)c1cccc(CC2CN(Cc3ccccc3)Cc3ccccc3N2c2cc(Cl)cc(Cl)c2)c1 (centres undefined)	27*	2	-3	3	-13	-4	3
CC(C)(C)NC(=O)C(c1cccnc1)N(C(=O)c1cccs1)c1ccc(C(C)(C)C)cc1 (centres undefined)	12	nt	-5	-4	nt	nt	nt
CCOC(=O)c1c(C)oc2ccc(O)c(CN3CCCCC3)c12	-11	8	2	-4	0	nt	nt
COc1ccc(CNS(=O)(=O)c2ccccc2Br)c(OC)c1	-6	nt	5	4	1	nt	nt
COC(=O)[C@@]12CCCCC3=C1N(CCC3)C(=O)[C@H]2CC(=O)NCc1cccs1	1	nt	-2	-1	1	nt	nt
Oc1ccccc1/C=N/Nc1ncc(Br)cn1	29*	-7	0	-2	0	16	32*
COC(=O)[C@@]12CCCCC3=C1N(CCC3)C(=O)[C@H]2CC(=O)N1CCCCC1	-1	nt	-3	-2	-1	nt	nt
COCCCN1C2=C(C(=O)CC(C)(C)C2)C(c2ccc(O)c(OC)c2)C2=C1CC(C)(C)CC2=O	-2	15	-6	0	0	nt	nt
Cc1ccc(-c2nnc(Nc3ccc(CC(N)=O)cc3)c3ccccc23)cc1	21*	-6	3	-3	0	17	-18
Oc1ccc(Nc2nc(-c3cccs3)cs2)cc1	23*	2	-12	-8	0	23*	9.7*
CCn1c(-c2csc3ccccc23)n[nH]c1=S	24*	6	0	-6	0	22*	1

Screening results as filed in PubChem.
